From PubChem BioAssay
The source made the active and inactive calls.

Legend:
[1] = system: Human papillomavirus type 1a protein E7 (residues 44-93); test: small molecules binding HPV E7 44-93 – biochemical, small-molecule microarray, residues 44-93, 635 nm fluorescence, primary screen (AID 1108); settings: fluorescence 635 nm, higher = more signal;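 further: E7 fragment applied at 1 µg/mL in TBST for 1 h at 4 C; score combines spot fluorescence with its signal to noise ratio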
[2] = hepatitis C replication reporter changes, two-sided – Huh7 cells, luciferase reporter, HCV replication inhibitor project, primary screen (AID 1109); settings: Huh7 HCV replicon luciferase reporter, 48 h; higher = more signal;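 further: huh7 hepatoma cells harbouring a luciferase neomycin HCV replicon reporter; luciferase luminescence as measure of HCV replicon replication; test concentration not given here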
[3] = biological target: Left-right determination factor 2 (Homo sapiens) (UniProt O00292); test: small molecules binding LEFTY2 protein – biochemical, small-molecule microarray, 635 nm fluorescence scan, primary screen (AID 1110); settings: higher = more signal
[4] = biological target: Calmodulin-1 (Homo sapiens) (UniProt P0DP23); test: small molecules binding calmodulin-1 with EGTA – biochemical, small-molecule microarray, Cy5-labelled CALM1, profiling panel (AID 1111); settings: Cy5-CALM1 binding fluorescence, higher = more signal;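 further: labelled calmodulin applied in Tris saline Tween buffer holding calcium plus EGTA and DTT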
[5] = biological target: Calmodulin-1 (Homo sapiens) (UniProt P0DP23); test: small molecules binding Ca-loaded calmodulin-1 – biochemical, small-molecule microarray, Cy5-labelled CALM1, plus calcium, artefact control for SMM control-protein annotation, profiling panel (AID 1112); settings: Cy5-CALM1 binding fluorescence, higher = more signal;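 further: score merges spot fluorescence with signal to noise from triplicate slides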
[6] = probe aWnt5a binding to arrayed compounds – biochemical, biotinylated probe, 635/667 nm fluorescence, primary screen (AID 1113); settings: small-molecule microarray, higher = more signal;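 further: score merges 667 nm fluorescence intensity with signal-to-noise per printed feature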
[7] = probe aShh binding to arrayed compounds – biochemical, biotinylated probe, 635/667 nm fluorescence, primary screen (AID 1114); settings: small-molecule microarray, higher = more signal;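 further: probe is biotin-labelled aShh protein from a stem cell growth factor screen; measures binding of labelled protein to compounds printed on the slide; score merges feature fluorescence at 667 nm with signal-to-noise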
[8] = probe aNog binding to arrayed compounds – biochemical, biotinylated probe, 635/667 nm fluorescence, primary screen (AID 1115); settings: small-molecule microarray, higher = more signal;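 further: probe is biotinylated aNog protein used at 0.15 µg/mL for 1 h at 4 C; z-score combines 667 nm fluorescence of each spot with its signal to noise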
[9] = biological target: Torsin-1A-interacting protein 1 (Homo sapiens) (UniProt Q5JTV8); test: compound microarray binding of lysate hLAP1 – cell lysate, small-molecule microarray, COS7 lysate, 635/667 nm fluorescence, primary screen (AID 1116); settings: 635 nm fluorescence, higher = more signal
[10] = biological target: Alpha-bungarotoxin (Bungarus multicinctus) (UniProt P60615); test: compounds binding labelled alpha-BTX control protein – biochemical, small-molecule microarray, Alexa647 label, 635/667 nm fluorescence, artefact control for SMM control protein annotation, profiling panel (AID 1117); settings: alpha-BTX-A647 binding fluorescence, higher = more signal
Albumin (Bos taurus) = Albumin (Bos taurus) (UniProt P02769); test: compounds binding labelled BSA control protein – biochemical, small-molecule microarray, Alexa647 label, 635/667 nm fluorescence, artefact control for SMM control protein annotation, profiling panel (AID 1118); settings: BSA-A647 binding, fluorescence 635 nm, higher = more signal;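 further: score merges 667 nm emission intensity and signal-to-noise per printed compound spot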
[11] = probe aXIP binding to arrayed compounds – biochemical, NeuroSMM set, 635/667 nm fluorescence, primary screen (AID 1119); settings: small-molecule microarray, higher = more signal, called active from +8 up or from −8 down;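 further: probe is the protein aXip251-270 applied at 1 µg/mL to compound-printed slides; binding of probe to printed compounds measured as 667 nm fluorescence plus signal to noise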
[12] = probe aNOTCH3 binding on compound microarray – biochemical, small-molecule microarray, 635/667 nm fluorescence, primary screen (AID 1120); settings: higher = more signal;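 further: probe is a biotin-tagged antibody raised against NOTCH3 rather than NOTCH3 protein; score merges spot fluorescence near 667 nm with spot signal to noise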
[13] = probe aNOTCH2 binding on compound microarray – biochemical, small-molecule microarray, 635/667 nm fluorescence, primary screen (AID 1121); settings: higher = more signal;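 further: score merges feature fluorescence read at 667 nm with its signal to noise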
[14] = biological target: Carbonic anhydrase 2 (Homo sapiens) (UniProt P00918); test: compounds binding carbonic anhydrase 2 – biochemical, small-molecule microarray, Alexa647-labelled CAII, profiling panel (AID 1122); settings: CAII-A647 binding fluorescence, higher = more signal
[15] = COS7 lysate on small-molecule microarray, probe aHis, 635 nm (AID 1123); settings: COS7 cell lysate, fluorescence, higher = more signal;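 further: z-score combines 667nm fluorescence intensity with signal-to-noise per printed compound spot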
[16] = probe aLAP1 signal on lysate-treated microarray – cell lysate, small-molecule microarray, COS7 lysate, primary screen (AID 1124); settings: probe aLAP1, fluorescence, higher = more signal;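 further: lysate comes from COS7 cells expressing LAP1 and is applied at 0.3 µg/mL; score merges spot fluorescence near 667 nm with signal-to-noise over triplicate slides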
Sam68 (KHDRBS1) = test: compounds binding KHDRBS1 protein – biochemical, small-molecule microarray, 635 nm fluorescence, primary screen (AID 1125); settings: higher = more signal;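 further: score merges 667 nm channel intensity with signal to noise over triplicate slides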
[17] = system: Chordin-like protein 2 (CHRDL2); test: compounds binding chordin-like 2 – biochemical, small-molecule microarray, 635 nm fluorescence, primary screen (AID 1126); settings: fluorescence 635 nm, higher = more signal;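 further: printed compound slides probed with Chrdl2 protein at 4 µg/mL for 1 h at 4 C; score merges 667 nm emission intensity with signal to noise over three replicate slides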
[18] = biological target: Concanavalin-A (Canavalia ensiformis) (UniProt P02866); test: compounds binding concanavalin A lectin – biochemical, small-molecule microarray, Alexa647 label, 635 nm, artefact control for SMM control protein annotation, primary screen (AID 1127); settings: ConA-A647 binding fluorescence, higher = more signal;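 further: z combines 667 nm emission intensity with signal-to-noise across three replicate slides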
Chain of Concanavalin-A (Canavalia ensiformis) (P02866 whole entry, looked up): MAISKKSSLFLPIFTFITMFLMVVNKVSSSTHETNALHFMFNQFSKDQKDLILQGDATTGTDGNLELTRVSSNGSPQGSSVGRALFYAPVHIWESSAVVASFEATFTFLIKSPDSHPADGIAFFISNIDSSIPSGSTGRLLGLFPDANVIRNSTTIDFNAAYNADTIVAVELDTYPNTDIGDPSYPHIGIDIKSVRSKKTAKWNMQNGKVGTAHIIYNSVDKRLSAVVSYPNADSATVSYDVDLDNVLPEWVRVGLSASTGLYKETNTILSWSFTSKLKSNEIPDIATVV

Chain of Torsin-1A-interacting protein 1 (Homo sapiens) (Q5JTV8 whole entry, looked up): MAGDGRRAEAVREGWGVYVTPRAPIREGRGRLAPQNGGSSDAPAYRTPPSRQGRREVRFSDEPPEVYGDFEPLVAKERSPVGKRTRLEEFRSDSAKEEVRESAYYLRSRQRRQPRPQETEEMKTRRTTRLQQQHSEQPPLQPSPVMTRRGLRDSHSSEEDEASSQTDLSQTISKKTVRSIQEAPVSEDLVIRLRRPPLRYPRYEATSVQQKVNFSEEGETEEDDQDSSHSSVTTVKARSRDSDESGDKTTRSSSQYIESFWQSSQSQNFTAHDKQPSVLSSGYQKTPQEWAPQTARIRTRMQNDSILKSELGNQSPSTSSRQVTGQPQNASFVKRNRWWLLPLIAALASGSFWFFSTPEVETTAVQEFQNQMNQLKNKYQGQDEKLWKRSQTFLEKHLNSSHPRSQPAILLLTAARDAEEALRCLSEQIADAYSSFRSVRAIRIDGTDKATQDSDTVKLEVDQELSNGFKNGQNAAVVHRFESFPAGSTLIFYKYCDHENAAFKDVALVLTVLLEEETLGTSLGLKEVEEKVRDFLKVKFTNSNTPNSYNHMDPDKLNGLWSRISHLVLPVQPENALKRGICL
Chain of Alpha-bungarotoxin (Bungarus multicinctus) (P60615 whole entry, looked up): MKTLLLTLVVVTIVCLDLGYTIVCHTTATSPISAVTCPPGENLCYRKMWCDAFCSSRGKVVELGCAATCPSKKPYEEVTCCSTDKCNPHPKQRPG
Chain of Left-right determination factor 2 (Homo sapiens) (O00292 whole entry, looked up): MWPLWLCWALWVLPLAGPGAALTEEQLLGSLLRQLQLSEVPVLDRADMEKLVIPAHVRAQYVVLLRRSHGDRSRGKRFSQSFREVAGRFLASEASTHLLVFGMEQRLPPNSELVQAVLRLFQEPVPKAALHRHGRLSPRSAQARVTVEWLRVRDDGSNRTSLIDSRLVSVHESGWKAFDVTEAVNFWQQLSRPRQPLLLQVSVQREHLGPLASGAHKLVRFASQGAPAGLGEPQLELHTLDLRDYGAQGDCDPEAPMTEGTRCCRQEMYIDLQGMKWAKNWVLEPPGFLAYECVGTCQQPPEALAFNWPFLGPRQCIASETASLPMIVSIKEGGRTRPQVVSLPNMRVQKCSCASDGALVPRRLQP
Chain of Albumin (Bos taurus) (P02769 whole entry, looked up): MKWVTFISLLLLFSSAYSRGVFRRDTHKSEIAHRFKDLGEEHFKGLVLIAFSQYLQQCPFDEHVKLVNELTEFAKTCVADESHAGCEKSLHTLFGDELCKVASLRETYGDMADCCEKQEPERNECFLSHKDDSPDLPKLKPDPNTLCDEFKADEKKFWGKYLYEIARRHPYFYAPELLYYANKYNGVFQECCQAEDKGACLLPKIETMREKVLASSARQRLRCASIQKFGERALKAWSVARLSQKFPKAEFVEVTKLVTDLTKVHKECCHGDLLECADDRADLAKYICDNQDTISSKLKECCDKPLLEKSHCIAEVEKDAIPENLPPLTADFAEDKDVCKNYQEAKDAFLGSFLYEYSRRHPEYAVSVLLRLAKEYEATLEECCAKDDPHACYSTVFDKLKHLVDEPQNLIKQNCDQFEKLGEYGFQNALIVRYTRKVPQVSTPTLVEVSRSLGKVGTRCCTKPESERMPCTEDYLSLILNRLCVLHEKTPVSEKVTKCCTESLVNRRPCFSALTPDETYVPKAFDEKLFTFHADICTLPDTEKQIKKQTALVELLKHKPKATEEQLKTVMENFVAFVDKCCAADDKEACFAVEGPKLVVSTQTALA

Structure (SMILES)	composite z-score [1]	z-score [2]	composite z-score [3]	composite z-score [4]	composite z-score [5]	composite z-score [6]	composite z-score [7]	composite z-score [8]	composite z-score [9]	composite z-score [10]	composite z-score (Albumin (Bos taurus))	composite Z-score [11]	composite z-score [12]	composite z-score [13]	composite z-score [14]	composite z-score [15]	composite z-score [16]	composite z-score (Sam68 (KHDRBS1))	composite z-score [17]	composite z-score [18]
COc1ccc(COC(=O)NN=C2C[C@@H](O)[C@@H](O)[C@@H]3[C@@H]4C(=O)N([C@@H](C)c5ccccc5)C(=O)[C@@H]4CC[C@@H]23)cc1	-0.372	0.426	0.609	-0.213	-0.392	-0.169	0.0121	-0.288	0.51	0.0288	0.274	-0.228 (inactive)	-0.0697	0.0318	0.171	-0.211	0.131	-0.196	0.448	0.162
O=C1[C@H]2[C@H]3[C@H](O)[C@H](O)CC(=NO[C@@H]4O[C@H](CO)[C@@H](O)[C@H](O)[C@H]4O)[C@H]3CC[C@H]2C(=O)N1C[C@@H]1CCCO1	-0.429	-0.232	0.399	-0.551	-1.1	-0.118	-0.117	-0.379	-0.367	-0.0473	-0.011	0.274 (inactive)	-0.136	-0.0101	-0.408	-0.686	0.041	0.155	0.109	-0.391
CC(=O)OC[C@H]1O[C@H](CC=NOCC[C@@H]2C=C[C@H](OC(C)=O)[C@@H](COC(C)=O)O2)C=C[C@@H]1OC(C)=O	1.02	0.111	0.888	-0.981	-0.171	-0.001	-0.0904	-0.216	-0.0873	0.408	-0.076	-0.69 (inactive)	0.127	-0.165	-0.146	-0.489	-0.099	1.29	0.973	0.304
COc1ccc(-c2cnnc(CCCn3ccnc3-c3ccccc3)n2)cc1	0.412	-2.57	0.774	0.212	-0.686	-0.103	-0.0769	-0.395	0.917	0.587	0.223	0.391 (inactive)	0.291	-0.126	0.536	0.0412	1.08	0.943	0.919	0.418
O=C1[C@H]2[C@H]3[C@H](O)[C@H](O)CC(=NO[C@@H]4O[C@H](CO)[C@@H](O)[C@H](O)[C@H]4O)[C@@H]3CC[C@H]2C(=O)N1C[C@@H]1CCCO1	1.3	-0.682	0.495	-0.158	-0.572	-0.28	-0.0769	-0.238	-0.0974	-0.103	0.587	-0.258 (inactive)	-0.243	-0.131	0.212	0.146	-0.136	1.1	0.183	0.51
CCN(CC)CC(O)CN1CCCCc2nc(C)c(C)cc21 (stereo not given)	-0.0592	0.932	0.31	-0.397	-0.125	-0.129	-0.138	-0.0137	0.579	0.695	0.401	-0.336 (inactive)	0.0026	-0.195	0.367	0.243	-0.072	0.334	0.468	0.363
CCOC(=O)CCN1C(=O)[C@H]2[C@H]3[C@H](O)[C@H](O)CC(=NNC(=O)OCC)[C@H]3CC[C@H]2C1=O	-0.0248	-2.37	0.679	-0.842	-1.67	-0.1	-0.0626	0.121	-0.0184	-0.798	-0.898	-0.17 (inactive)	0.0927	-0.145	0.505	0.294	-0.0069	0.398	1.27	-2.61
CCN1C(=O)[C@H]2[C@H]3[C@H](O)[C@H](O)CC(=NOC(C)CN4CCCc5nc(C)c(C)cc54)[C@@H]3CC[C@H]2C1=O (stereo not given in full)	0.562	-1.21	0.803	-0.528	-1.03	-0.0478	0.275	0.182	0.304	-0.0882	-0.558	0.635 (inactive)	0.148	0.0137	0.014	-0.0995	0.284	1.05	0.893	-0.471
CCCCOC(OCCCC)C(O)CSc1ccc2ccccc2c1 (stereo not given)	0.711	0.0395	0.64	-0.24	-0.19	-0.0441	0.171	-0.0281	0.506	0.086	-0.196	-0.444 (inactive)	0.0669	-0.0682	0.028	0.125	-0.0593	1.02	0.537	0.196
O=C1[C@H]2CCn3c(=O)n(-c4ccccc4)c(=O)n3[C@H]2[C@H](O)[C@@H]2O[C@H]12	-0.453	-0.687	0.33	-0.14	-0.391	-0.247	-0.124	-0.0428	0.085	0.658	0.0407	-0.916 (inactive)	-0.177	-0.0651	0.0463	0.178	-0.34	-0.319	0.37	0.218
COc1cccc([C@H](O)Cn2cc(-c3ccc(CON=C(C)C)cc3)nn2)c1	-1.42	-0.657	0.323	-0.851	-0.679	0.123	-0.229	-0.172	0.56	-0.713	0.212	-0.511 (inactive)	-0.0647	0.127	-0.0261	-0.011	-0.169	-0.937	0.0083	-2.65
